Reference: PubChem BioAssay (Tox21)
Values without a mark were called inactive. Results filed as inconclusive are left out. Where a call stands in place of a potency, no number is given. The source made the active and inactive calls. Unless noted, calls follow the shape of the dose curve; as a rule, active = well fitted curve in the direction sought with a large enough effect in the repeat runs; inconclusive = weak or mixed curves; inactive = no such curve, though single readings can be large; an effect the other way counts as inactive or inconclusive.

How the values were obtained:
[1] = qHTS assay to identify small molecule HDAC inhibitors - cell viability counter screen (AID 1259365); also: series mostly up to about 92 µM; nearly all actives have a fitted effect of over 50% in size
Summary of the method: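 To flag cytotoxic hits, 1,500 wild-type HCT-116 cells per well, plated the day before, receive test compounds for 2hr at 37 C before CellTiter-Glo reagent and a luminescence read.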

[2] = qHTS assay to identify small molecule agonists of the sonic hedgehog signaling (Shh) pathway - cell viability counter screen (AID 1259366); also: nearly all actives have a fitted effect of over 50% in size
Summary of the method: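 Fluorescence from CellTiter-Fluor reports live cells in this counter screen. NIH/3T3-derived Gli1-Luc reporter cells receive test compounds for 24hr at 37C; reagent goes in at 23hr.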

[3] = qHTS assay to identify small molecule agonists of the sonic hedgehog signaling (Shh) pathway (AID 1259368; calls by dose curve;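 also: NIH/3T3-derived 3T3Gli1-Luc cells carrying a stable Gli1-driven firefly luciferase reporter; series mostly up to about 92 µM; nearly all actives have a fitted effect of over 15% in size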)
Summary of the method: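 NIH/3T3-derived 3T3Gli1-Luc cells with stably integrated Gli1-driven firefly luciferase, 2,000 cells/well, compounds added after 4 hr. Incubated 24 hr at 37C, 5% CO2; luminescence read after 30 min with luciferase reagent at room temperature.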

[4] = qHTS assay to identify small molecule antagonists of the sonic hedgehog signaling (Shh) pathway (AID 1259369; calls by dose curve; also: nearly all actives have a fitted effect of over 45% in size)
Summary of the method: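 NIH/3T3-derived Gli1-Luc reporter cells plated 4 h, dosed with compound, then stimulated with conditioned medium for 24 h at 37 C. Firefly luciferase luminescence read after 30 min with detection reagent at room temperature.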

[5] = target: Estrogen receptor beta (Homo sapiens) (UniProt Q92731); test: qHTS assay to identify small molecule agonists of the estrogen receptor beta (ER-beta) signaling pathway (AID 1259377; active = well fitted activation curve with a large enough effect in the signal ratio in the repeat runs, not every such curve was filed as active; the % refers to the signal ratio)
Estrogen receptor beta (Homo sapiens), sequence (Q92731 whole entry, looked up): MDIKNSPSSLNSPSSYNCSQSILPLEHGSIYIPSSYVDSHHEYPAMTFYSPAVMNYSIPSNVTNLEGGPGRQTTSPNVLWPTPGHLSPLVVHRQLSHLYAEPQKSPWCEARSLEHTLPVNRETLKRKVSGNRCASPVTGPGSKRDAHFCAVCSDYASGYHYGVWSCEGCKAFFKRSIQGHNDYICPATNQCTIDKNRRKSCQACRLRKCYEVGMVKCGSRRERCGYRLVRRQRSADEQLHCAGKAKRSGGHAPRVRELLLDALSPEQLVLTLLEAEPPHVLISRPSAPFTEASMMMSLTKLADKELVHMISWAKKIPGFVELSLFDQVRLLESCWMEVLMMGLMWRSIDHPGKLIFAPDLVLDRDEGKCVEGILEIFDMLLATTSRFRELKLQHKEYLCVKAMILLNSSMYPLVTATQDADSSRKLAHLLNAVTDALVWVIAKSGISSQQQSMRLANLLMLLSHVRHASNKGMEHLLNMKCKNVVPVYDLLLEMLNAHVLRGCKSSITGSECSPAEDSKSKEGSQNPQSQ
Summary of the method: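 Screening used GripTite ER-beta-UAS-bla cells held in 2% charcoal-stripped FBS medium. After overnight (16 hr) compound incubation at 37C, beta-lactamase activity was detected with a FRET substrate by fluorescence.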

[6] = target: Estrogen receptor beta (Homo sapiens) (UniProt Q92731); test: qHTS assay to identify small molecule antagonists of the estrogen receptor beta (ER-beta) signaling pathway (AID 1259378; active = well fitted inhibition curve with a large enough effect in the signal ratio in the repeat runs, not every such curve was filed as active; the % refers to the signal ratio)
Summary of the method: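 Antagonist mode: compounds added to beta-lactamase reporter HEK293T ER-beta-UAS cells stimulated with E2 (1nM final), 16 hr at 37C. LiveBLAzer B/G FRET substrate, 2 hours room temperature, fluorescence read-out.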

[7] = qHTS assay to identify small molecule agonists of the androgen receptor (AR) signaling pathway in the presence of an antagonist - cell viability counter screen (AID 1259379);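 also: MDA-kb2 human breast cancer cells carrying an MMTV luciferase reporter; series mostly up to about 92 µM; nearly all actives have a fitted effect of over 25% in size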
Summary of the method: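 MDA-kb2 cells (MMTV-luciferase, AR/GR), 3,000/well, 5 h attachment, then 3.0 µM nilutamide (final) and compounds at 15 concentrations. Viability by CellTiter-Fluor fluorescence after 16 h at 37 °C, 0% CO2, in the reporter wells.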

[8] = qHTS assay to identify small molecule agonists of the estrogen receptor beta (ER-beta) signaling pathway - cell viability counter screen (AID 1259380); also: nearly all actives have a fitted effect of over 30% in size
Summary of the method: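 ER-beta-UAS-bla HEK293T cells in medium with 2% charcoal-stripped FBS, pre-incubated 6 hr, then treated 16 hr at 37C. Cytotoxicity read in the same wells by CellTiter-Glo luminescence after 30 min at room temperature.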

[9] = qHTS assay to identify small molecule antagonists of the estrogen receptor beta (ER-beta) signaling pathway - cell viability counter screen (AID 1259382);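 also: HEK293T cells carrying ER-beta-UAS-bla reporter stimulated with estradiol; series mostly up to about 92 µM; nearly all actives have a fitted effect of over 55% in size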
Summary of the method: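 ER-beta-UAS-bla HEK293T cells in 2% charcoal-stripped FBS medium, treated with compound plus 1 nM 17-beta-estradiol for 16 h at 37C. Viability read by CellTiter-Glo luminescence after 30 min at room temperature in the same wells.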

[10] = target: Estrogen receptor (Homo sapiens) (UniProt P03372); test: qHTS assay to identify small molecule agonists of the estrogen receptor alpha (ER-alpha) signaling pathway in the presence of an antagonist (AID 1259383; calls by dose curve; also: top concentration of the series differs between compounds; nearly all actives have a fitted effect of over 15% in size)
Estrogen receptor (Homo sapiens), sequence (P03372 whole entry, looked up): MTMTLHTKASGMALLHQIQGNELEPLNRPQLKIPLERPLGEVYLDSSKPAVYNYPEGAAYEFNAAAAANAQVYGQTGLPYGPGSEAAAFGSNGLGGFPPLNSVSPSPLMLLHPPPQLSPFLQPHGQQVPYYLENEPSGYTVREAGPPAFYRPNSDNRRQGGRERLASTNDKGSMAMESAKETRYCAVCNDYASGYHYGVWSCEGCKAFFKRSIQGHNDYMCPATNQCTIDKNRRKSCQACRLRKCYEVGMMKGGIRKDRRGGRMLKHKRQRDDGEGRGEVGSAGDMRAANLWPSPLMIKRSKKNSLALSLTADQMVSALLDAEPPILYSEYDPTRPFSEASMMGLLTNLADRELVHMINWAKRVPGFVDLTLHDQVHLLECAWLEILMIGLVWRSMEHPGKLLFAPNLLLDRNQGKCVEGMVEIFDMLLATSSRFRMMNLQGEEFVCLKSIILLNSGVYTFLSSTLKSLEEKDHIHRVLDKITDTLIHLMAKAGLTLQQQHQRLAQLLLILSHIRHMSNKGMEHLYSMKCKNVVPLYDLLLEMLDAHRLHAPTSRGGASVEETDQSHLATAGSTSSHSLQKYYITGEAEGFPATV
Summary of the method: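 VM7Luc4E2 cells express endogenous full-length ER-alpha with an ERE-luciferase reporter and were hormone-deprived for 5 days. Compounds at 15 concentrations were added with 10.0nM ICI-182,780 for 22hr at 37C. Luminescence was read with ONE-Glo.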

[11] = qHTS assay to identify small molecule agonists or antagonists of the thyroid stimulating hormone receptor (TSHR) signaling pathway - wild type cell line counter screen (AID 1259384; calls by dose curve)
Summary of the method: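 Counter screen in untransfected Hek293: compounds (15-point titration, triplicate) plus phosphodiesterase inhibitor Ro20-1724 added after 18 h plating; 30 min RT. Intracellular cAMP via competitive d2/cryptate immunoassay, 1 h incubation.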

[12] = target: Thyrotropin receptor (Homo sapiens) (UniProt P16473); test: qHTS assay to identify small molecule antagonists of the thyroid stimulating hormone receptor (TSHR) signaling pathway (AID 1259385; calls by dose curve; also: nearly all actives have a fitted effect of over 20% in size)
Thyrotropin receptor (Homo sapiens), sequence (P16473 whole entry, looked up): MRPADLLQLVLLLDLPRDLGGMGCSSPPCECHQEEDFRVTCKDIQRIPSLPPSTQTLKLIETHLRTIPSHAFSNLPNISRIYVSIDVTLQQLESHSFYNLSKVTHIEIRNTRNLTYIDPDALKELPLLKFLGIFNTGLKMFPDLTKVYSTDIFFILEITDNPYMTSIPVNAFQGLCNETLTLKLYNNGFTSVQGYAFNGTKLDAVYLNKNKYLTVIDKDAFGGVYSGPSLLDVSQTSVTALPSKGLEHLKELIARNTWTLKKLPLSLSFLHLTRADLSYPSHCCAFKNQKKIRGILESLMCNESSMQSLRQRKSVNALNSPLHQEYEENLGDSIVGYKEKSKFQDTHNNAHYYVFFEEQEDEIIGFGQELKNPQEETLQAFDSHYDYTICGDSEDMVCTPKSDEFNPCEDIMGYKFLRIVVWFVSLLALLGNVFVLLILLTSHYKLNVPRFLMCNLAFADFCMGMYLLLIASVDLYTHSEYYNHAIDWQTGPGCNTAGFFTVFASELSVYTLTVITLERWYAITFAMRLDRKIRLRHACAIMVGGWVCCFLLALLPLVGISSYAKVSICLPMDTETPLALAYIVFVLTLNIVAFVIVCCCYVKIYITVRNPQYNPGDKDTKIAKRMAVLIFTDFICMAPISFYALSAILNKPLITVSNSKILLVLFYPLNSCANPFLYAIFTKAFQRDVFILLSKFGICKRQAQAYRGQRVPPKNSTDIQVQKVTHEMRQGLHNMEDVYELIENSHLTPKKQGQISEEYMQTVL
Summary of the method: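 Antagonist mode: compound-treated TSHR-expressing HEK293 cells were stimulated with 1.5 ng/mL TSH (final) in presence of Ro20-1724 for 30 min at RT. HTRF cAMP detection after 1 h; each compound tested at 15 concentrations, triplicate.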

[13] = qHTS assay to identify small molecule agonists of the estrogen receptor alpha (ER-alpha) signaling pathway in the presence of an antagonist - cell viability counter screen (AID 1259386);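 also: series mostly up to about 92 µM; cells exposed to compounds for 22 h at 37 °C before the viability read; nearly all actives have a fitted effect of over 30% in size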
Summary of the method: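 Cell viability in VM7Luc4E2 cells (endogenous full-length ER-alpha) measured by CellTiter-Fluor fluorescence in the same wells as the luciferase screen. Cells pre-cultured 5 days in charcoal-stripped serum, then treated 22 h with compounds at 15 concentrations plus 10.0nM ICI-182,780.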

[14] = target: Progesterone receptor (Homo sapiens) (UniProt P06401); test: qHTS assay to identify small molecule agonists of the progesterone receptor (PR) signaling pathway (AID 1346784; calls by dose curve; also: nearly all actives have a fitted effect of over 30% in size; also: potency is read from the fitted curve at half-maximal effect)
Progesterone receptor (Homo sapiens), sequence (P06401 whole entry, looked up): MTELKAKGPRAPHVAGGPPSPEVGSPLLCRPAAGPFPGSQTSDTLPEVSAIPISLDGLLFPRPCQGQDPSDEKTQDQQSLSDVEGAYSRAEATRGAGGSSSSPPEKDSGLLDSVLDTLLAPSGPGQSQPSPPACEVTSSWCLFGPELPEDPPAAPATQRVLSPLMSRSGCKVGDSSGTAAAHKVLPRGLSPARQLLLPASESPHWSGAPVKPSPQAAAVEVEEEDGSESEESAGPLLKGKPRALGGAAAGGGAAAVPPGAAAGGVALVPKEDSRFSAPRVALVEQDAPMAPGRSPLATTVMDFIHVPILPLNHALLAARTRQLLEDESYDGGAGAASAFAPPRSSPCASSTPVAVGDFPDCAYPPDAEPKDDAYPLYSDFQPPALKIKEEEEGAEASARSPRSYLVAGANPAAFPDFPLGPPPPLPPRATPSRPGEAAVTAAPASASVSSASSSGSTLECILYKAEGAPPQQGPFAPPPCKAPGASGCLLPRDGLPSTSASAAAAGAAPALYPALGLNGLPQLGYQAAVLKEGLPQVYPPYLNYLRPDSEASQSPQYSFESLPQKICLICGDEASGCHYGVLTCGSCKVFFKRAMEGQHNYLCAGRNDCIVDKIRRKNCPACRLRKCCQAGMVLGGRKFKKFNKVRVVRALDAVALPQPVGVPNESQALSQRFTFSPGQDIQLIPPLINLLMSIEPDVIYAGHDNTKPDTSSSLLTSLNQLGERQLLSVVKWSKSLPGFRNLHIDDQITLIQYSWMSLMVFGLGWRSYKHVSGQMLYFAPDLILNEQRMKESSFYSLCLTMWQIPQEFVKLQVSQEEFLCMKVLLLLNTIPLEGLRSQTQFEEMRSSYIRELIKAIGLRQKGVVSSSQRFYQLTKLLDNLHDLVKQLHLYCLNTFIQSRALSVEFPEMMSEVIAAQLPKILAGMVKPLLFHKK
Summary of the method: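 Seed PR-UAS-bla HEK 293T cells (2% charcoal-stripped FBS), incubate 6 hr at 37C; add compounds in DMSO, 16 hr at 37C; add LiveBLAzer B/G substrate, 2 hr RT; read fluorescence intensity.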

[15] = target: Progesterone receptor (Homo sapiens) (UniProt P06401); test: qHTS assay to identify small molecule antagonists of the progesterone receptor (PR) signaling pathway (AID 1346795; active = well fitted inhibition curve with a large enough effect in the signal ratio in the repeat runs, not every such curve was filed as active; the % refers to the signal ratio)
Summary of the method: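 Screening used a GripTite HEK293T line with PR-responsive UAS-beta-lactamase. Cells were challenged with compound in the presence of 1 nM R5020 final for 16 hr at 37C; B/G FRET substrate, 2 hr room temperature, fluorescence.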

[16] = qHTS assay to identify small molecule antagonists of the progesterone receptor (PR) signaling pathway - cell viability counter screen (AID 1346798); also: series mostly up to about 92 µM; nearly all actives have a fitted effect of over 50% in size
Summary of the method: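 Measures cytotoxicity in parallel with the PR antagonist reporter read: HEK293T PR-UAS-bla cells get compound and R5020 for 16 hr, and remaining viable cells are quantified by CellTiter-Glo luminescence.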

[17] = qHTS assay to identify small molecule antagonists of the TGF-beta/Smad signaling pathway - cell viability counter screen (AID 1346824); also: nearly all actives have a fitted effect of over 50% in size
Summary of the method: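 Cytotoxicity counter-screen run in the same wells as the beta-lactamase Smad reporter read: CellTiter-Glo luminescence after 30 min at room temperature. HEK 293T SBE-bla cells had 5 hr compound exposure at 37 C with TGF-beta1 (0.25 ng/mL stock).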

[18] = qHTS assay to identify small molecule agonists of the progesterone receptor (PR) signaling pathway - cell viability counter screen (AID 1346799; calls by dose curve; also: nearly all actives have a fitted effect of over 45% in size)
Summary of the method: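 Using the same plates as the PR reporter screen, HEK293T PR-UAS-bla cells received compounds for 16 hr at 37C and were then lysed with CellTiter-Glo; luminescence was read 30 min later at room temperature.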

[19] = target: Androgen receptor (Homo sapiens) (UniProt P10275); test: qHTS assay to identify small molecule agonists of the androgen receptor (AR) signaling pathway in the presence of an antagonist (AID 1259381; calls by dose curve; also: nearly all actives have a fitted effect of over 15% in size)
Androgen receptor (Homo sapiens), sequence (P10275 whole entry, looked up): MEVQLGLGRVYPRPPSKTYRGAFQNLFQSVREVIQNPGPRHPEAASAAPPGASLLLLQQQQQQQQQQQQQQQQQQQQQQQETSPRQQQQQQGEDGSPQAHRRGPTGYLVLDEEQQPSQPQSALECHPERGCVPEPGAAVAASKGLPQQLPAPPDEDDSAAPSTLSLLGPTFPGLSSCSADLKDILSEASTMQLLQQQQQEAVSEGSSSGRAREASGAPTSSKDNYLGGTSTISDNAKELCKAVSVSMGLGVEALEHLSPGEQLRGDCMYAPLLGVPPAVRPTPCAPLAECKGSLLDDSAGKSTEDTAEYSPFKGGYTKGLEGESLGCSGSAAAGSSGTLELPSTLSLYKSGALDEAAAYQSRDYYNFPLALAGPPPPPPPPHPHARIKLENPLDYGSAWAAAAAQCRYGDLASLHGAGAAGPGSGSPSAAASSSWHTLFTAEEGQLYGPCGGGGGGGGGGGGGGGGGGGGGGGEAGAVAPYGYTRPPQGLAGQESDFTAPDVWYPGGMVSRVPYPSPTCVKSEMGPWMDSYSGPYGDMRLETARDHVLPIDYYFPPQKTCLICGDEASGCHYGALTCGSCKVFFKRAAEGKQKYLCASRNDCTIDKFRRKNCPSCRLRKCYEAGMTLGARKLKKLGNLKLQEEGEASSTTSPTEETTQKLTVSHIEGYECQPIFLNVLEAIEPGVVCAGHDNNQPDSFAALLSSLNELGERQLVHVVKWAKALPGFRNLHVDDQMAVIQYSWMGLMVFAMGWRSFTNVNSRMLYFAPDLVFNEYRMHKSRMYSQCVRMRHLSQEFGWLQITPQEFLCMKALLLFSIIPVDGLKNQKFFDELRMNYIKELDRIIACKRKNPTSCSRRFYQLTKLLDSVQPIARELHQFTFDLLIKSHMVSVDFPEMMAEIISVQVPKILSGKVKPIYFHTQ
Summary of the method: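 MDA-kb2 cells carrying MMTV-luciferase (AR/GR responsive), 3,000 cells/well, co-treated with 3.0 uM nilutamide final. Compounds at 15 concentrations, 16 hr at 37C without CO2. Luciferase luminescence read after 30 min with ONE-Glo.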

SMILES | outcome [1] | outcome [2] | outcome [3] | Potency [4] | Potency [5] | outcome [6] | outcome [7] | Potency [8] | outcome [9] | Potency [10] | outcome [11] | outcome [12] | outcome [13] | Potency [14] | Potency [15] | outcome [16] | outcome [17] | Potency [18] | outcome [19]
CC(CC(=O)Cl)CC(C)(C)C (configuration not stated) | inactive | inactive | inactive | inactive | inactive | inactive | inactive | inactive | inactive | inactive | inactive | inactive | inactive | 12.3 µM (active) | inactive | inactive | inactive | – | –
CCC(C)(C)C | inactive | inactive | inactive | inactive | inactive | inactive | – | inactive | inactive | inactive | inactive | inactive | inactive | – | inactive | inactive | inactive | inactive | –
O=C(CCBr)N1CCN(C(=O)CCBr)CC1 | inactive | inactive | inactive | inactive | – | – | inactive | – | inactive | inactive | inactive | inactive | inactive | inactive | – | – | inactive | inactive | –
CCCc1ncc(C(=O)O)s1 | inactive | inactive | inactive | inactive | – | inactive | inactive | inactive | inactive | – | – | – | inactive | inactive | inactive | inactive | inactive | inactive | inactive
O=c1[nH]c(=O)c2cn[nH]c2[nH]1 | inactive | inactive | inactive | inactive | inactive | inactive | inactive | inactive | inactive | – | – | – | inactive | inactive | inactive | inactive | inactive | inactive | –
C[C@H]1COc2c(C3(N)CC3)c(F)cc3c(=O)c(C(=O)O)cn1c23 | inactive | inactive | inactive | inactive | – | inactive | inactive | – | inactive | – | inactive | inactive | inactive | inactive | inactive | inactive | inactive | inactive | –
C=CC(=O)OCC[N+](C)(C)C | inactive | inactive | inactive | inactive | inactive | inactive | inactive | inactive | inactive | inactive | inactive | inactive | inactive | inactive | inactive | inactive | inactive | inactive | –
O=P(O)(O)C(O)(Cc1cccnc1)P(=O)(O)O | inactive | inactive | inactive | inactive | – | – | inactive | inactive | inactive | inactive | – | – | inactive | – | – | – | inactive | inactive | –
CC(C)(C)C(=O)NCCCC(=O)O | inactive | inactive | inactive | – | – | – | inactive | – | – | inactive | inactive | inactive | inactive | – | – | inactive | inactive | inactive | –
N=C(N)S(=O)O | inactive | inactive | inactive | inactive | – | – | inactive | inactive | inactive | inactive | inactive | inactive | inactive | – | – | inactive | inactive | inactive | –
O=C(O)P(=O)(O)O | inactive | inactive | inactive | inactive | – | – | inactive | inactive | – | – | inactive | inactive | inactive | inactive | – | inactive | inactive | – | –
CCCCNCC | inactive | inactive | inactive | inactive | – | – | inactive | inactive | – | inactive | inactive | inactive | inactive | inactive | – | inactive | inactive | inactive | –
CCc1ccc(CC)cc1 | inactive | inactive | inactive | inactive | – | inactive | inactive | inactive | – | inactive | inactive | inactive | inactive | inactive | inactive | inactive | inactive | inactive | –
CC(=O)Nc1ccc(S(=O)(=O)Nc2cc(C)on2)cc1 | inactive | inactive | inactive | inactive | – | – | inactive | inactive | inactive | inactive | inactive | inactive | inactive | inactive | inactive | inactive | inactive | – | –
CCOCCOCCOC(C)=O | inactive | inactive | inactive | inactive | – | – | inactive | inactive | inactive | – | inactive | inactive | inactive | inactive | inactive | inactive | inactive | – | –
CCCCCCCC(=O)N(C)C | inactive | inactive | inactive | inactive | inactive | inactive | inactive | inactive | – | inactive | – | – | inactive | inactive | inactive | inactive | inactive | – | –
CCOc1ccccc1OCCN[C@H](C)Cc1ccc(OC)c(S(N)(=O)=O)c1 | inactive | inactive | inactive | – | inactive | inactive | inactive | inactive | inactive | – | inactive | inactive | inactive | inactive | inactive | inactive | inactive | – | –
NC(=O)CC[C@@H](N)C(=O)O | inactive | inactive | inactive | inactive | inactive | – | inactive | inactive | inactive | – | inactive | inactive | inactive | – | inactive | inactive | inactive | inactive | –
CCOC(=O)[C@H](CCc1ccccc1)N[C@H]1CS[C@H](c2cccs2)CN(CC(=O)O)C1=O | inactive | inactive | inactive | inactive | – | – | inactive | inactive | – | inactive | inactive | inactive | inactive | – | – | – | inactive | inactive | inactive
O=S(=O)(O)CC(O)CCl (configuration not stated) | inactive | inactive | inactive | inactive | – | inactive | inactive | inactive | inactive | inactive | – | – | inactive | inactive | – | inactive | inactive | inactive | –
